Rows were chosen to be rich in hits. Some 3.5% of all compounds tested hit in one or more screens of this group.
MITF primary: blocks human microphthalmia-associated transcription factor; AID 1259374; hit rate 0.91% among 650,000; inhibition, % at 2.6 µM; O75030; AlphaScreen MITF homodimerization, bead proximity signal; in the data active means inhibition above about 50%;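 further: 0% = vehicle wells with protein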
Target sequence (O75030 whole entry, looked up): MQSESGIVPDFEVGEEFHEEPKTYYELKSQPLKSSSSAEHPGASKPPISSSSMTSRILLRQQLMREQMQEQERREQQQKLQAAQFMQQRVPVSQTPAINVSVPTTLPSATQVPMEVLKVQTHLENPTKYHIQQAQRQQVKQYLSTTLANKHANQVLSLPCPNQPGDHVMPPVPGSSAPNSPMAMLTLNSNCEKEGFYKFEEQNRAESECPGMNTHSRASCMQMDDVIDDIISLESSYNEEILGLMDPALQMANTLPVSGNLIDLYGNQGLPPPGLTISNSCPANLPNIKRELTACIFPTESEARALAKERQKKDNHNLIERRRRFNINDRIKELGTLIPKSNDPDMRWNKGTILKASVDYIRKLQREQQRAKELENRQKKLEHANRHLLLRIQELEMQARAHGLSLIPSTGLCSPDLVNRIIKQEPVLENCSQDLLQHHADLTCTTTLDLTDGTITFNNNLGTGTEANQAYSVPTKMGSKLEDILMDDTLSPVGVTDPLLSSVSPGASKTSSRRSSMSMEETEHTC
TEAD-YAP block: TEAD-YAP interaction inhibition. HEK-TIYL cells, TEAD-Gal4/YAP UAS-luciferase luminescence. inhibition, % at 9.12 µM. hit rate 1.4% among 640,000. AID 1259422; in the data active means inhibition above about 32%;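 further: 0% = median of test compound wells and 100% = reference inhibitor wells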
GPR151 ag: activators of human GPR151 | Q8TDV0 | PathHunter beta-arrestin GPR151 cells, luminescence | activation, % at 11.2 µM | hit rate 1% among 650,000 | AID 1508602; in the data active means activation above about 4.9%;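 further: 0% = median of compound wells and 100% = cells with positive control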
FBW7 act: human FBW7 E3 ligase activation, primary screen | AlphaScreen FBW7–phospho-cyclin E peptide binding, activator screen | normalized activity (activation), % at 26.1 µM | hit rate 0.13% among 650,000 | AID 1259310; in the data active means normalized activity above about 1.9%;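 further: purified mutant Fbw7 with reduced substrate affinity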
MITF inh conf: human MITF inhibition, confirmation; hit rate 16% among 4,700; inhibition, % at 2.6 µM; AlphaScreen MITF homodimerization, biotin/His-MITF beads; shares compounds with MITF primary;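 active means inhibition above a cutoff derived from the DMSO control wells, cut at about 28% in these data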;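 further: 0% = MITF dimer wells with DMSO only; inhibitors lower the bead chemiluminescence by keeping MITF from dimerizing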
AS interf DR: counter-screen: compounds optically interfering with AlphaScreen | shares compounds with MITF primary | AlphaScreen optical interference counterscreen, cell-free | IC50, µM | hit rate 6% among 480; call rule not given here
AS interf ctr: optically interferes with AlphaScreen signal; hit rate 7.6% among 4,700; inhibition, % at 2.6 µM; AID 1259376; LysRS AlphaScreen counterscreen, signal interference, triplicate; shares compounds with MITF primary;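 active means inhibition above a cutoff derived from the DMSO control wells, cut at about 30% in these data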
* hit, by the source's call; . = no result given.

SMILES	MITF primary	TEAD-YAP block	GPR151 ag	FBW7 act	MITF inh conf	AS interf ctr	others
O=C1C(C=NCc2ccncc2)=C(O)c2ccccc21	3.4	22.2	-1.2	-0.1	.	.
COCCN1CCN(C(=O)c2ncoc2-c2ccc3ccccc3c2)CC1	2.4	-6.5	1.0	-0.1	.	.
O=C(CNCCc1ccc(Cl)cc1)NCc1ccc2c(c1)OCO2	60.0*	11.1	-1.1	0.6	6.5	20.9
COc1cccc(CN(C)CCN(C)C)c1O	-0.6	0.6	-1.9	0.1	.	.
CCN(C(=O)C1COc2ccccc2O1)C12CC3CC(CC(C3)C1)C2 (stereo not given)	60.8*	5.4	-1.8	0.4	70.7*	1.1	AS interf DR=>6.83
Ic1ccc(OCCN2CCNCC2)cc1	62.6*	5.8	-0.8	-0.3	-18.2	-2.1
O=C(c1ccsc1)N1CCOc2ccc(CN3CCN(c4ccccc4)CC3)cc2C1	72.6*	-1.5	-1.2	-0.4	-4.9	-1.4
Cc1cc(NC(=O)COc2cc(C)c(Cl)c(C)c2)no1	1.5	1.4	-0.4	0.1	.	.
CN(C)CC(C)(C)CNCC(O)COCc1ccccc1F (stereo not given)	78.5*	-3.5	-0.2	-0.2	0.4	-5.3
COc1ccc([N+](=O)[O-])cc1NC(=O)c1ccc(F)cc1	57.4*	-1.5	2.7	-0.1	-11.7	-10.8
NC(=O)c1ccc(-c2cccs2)s1	59.3*	-5.7	-0.1	-0.1	38.7*	2.7	AS interf DR=>7.32
COc1ccc(-c2nnc(N)o2)cc1OC	3.1	2.8	-0.4	0.0	.	.
COc1ccc(OC)c(N(CC(=O)NCc2ccccc2Cl)S(C)(=O)=O)c1	-14.6	-3.4	1.9	0.0	.	.
CCOc1ccc(NC(=O)CSc2nnc(NC(=O)C3CCCCC3)s2)cc1	0.2	-1.8	0.3	0.0	.	.
Cc1cc(Cl)cc(Br)c1OCCNCCN(C)C	53.2*	6.2	0.1	0.0	1.0	18.2
CSc1nnc(CN2CCSCC2)n1C	64.1*	4.1	-1.0	0.1	-3.2	-5.2
CCOC(=O)C(NC(=O)/C(=C\c1ccc(Br)cc1)NC(=O)c1ccccc1)C(C)O (stereo not given)	-6.3	-1.8	0.0	-0.1	.	.
CCC(C)c1ccccc1OCCNCCCOC (stereo not given)	58.2*	-3.6	-0.9	-0.1	2.3	2.9
CN1CCN(CC(=O)Nc2nc3ccccc3s2)CC1	50.9*	-14.6	-0.4	-0.1	7.4	13.7
CC(C(=O)Nc1ccccc1-c1ccccc1)N1CCCC1 (stereo not given)	75.2*	0.7	0.1	0.0	13.3	18.9
COc1ccc(C)cc1NC(=O)C(C)c1ccccc1 (stereo not given)	-4.9	-12.1	0.5	0.2	.	.
O=C1OC(c2ccc(Cl)cc2Cl)=N/C1=C\c1ccc([N+](=O)[O-])o1	55.6*	-1.2	-0.5	-0.3	50.7*	1.6	AS interf DR=>6.05
CCc1ccc(CN2CCN(Cc3cccnc3)CC2)cc1	76.6*	-0.9	-0.4	0.0	1.6	-1.4
CCOc1ccccc1CN1CCN(S(=O)(=O)c2ccc(Cl)cc2)CC1	61.4*	-6.9	-1.4	0.0	8.8	11.3
CCOc1cc(CN2CCN(CC3CC=CCC3)CC2)ccc1OC (stereo not given)	69.7*	-2.1	-0.3	0.2	-6.9	-0.9
SMILES	MITF primary	TEAD-YAP block	GPR151 ag	FBW7 act	MITF inh conf	AS interf ctr	others
COc1ccc(C(=O)N2CCN(Cc3ccc(Cl)cc3)CC2)cc1OC	53.0*	13.0	-0.5	0.0	-4.0	7.5
O=C(NC1CC1)c1ccnc(Cl)c1	-3.1	0.2	0.2	-0.1	.	.
CCC(C)NCCOc1cccc(Br)c1 (stereo not given)	60.6*	-2.1	-1.4	-0.1	45.4*	-20.2	AS interf DR=>6.48
CCc1ccc(OCC(=O)NC2CCCCC2)cc1	-7.4	-17.0	-0.7	-0.1	.	.
COc1cc2c(cc1OC)CN(C(=O)CSc1nc(C)c(C)c(C)c1C#N)CC2	6.4	16.9	-1.5	0.5	.	.
COc1ccc(O)c(C(=O)CC(=O)c2ccccc2Cl)c1	-10.2	14.7	-3.3	0.0	.	.
COc1ccccc1C(=O)Nc1ccccc1-c1nnn(CC(N)=O)n1	92.8*	-2.0	1.6	-0.3	13.3	12.0
Cc1ccc(CN2CCNC(=O)C2CC(=O)NCc2cnn(C)c2)cc1 (stereo not given)	-3.8	0.7	-0.3	0.0	.	.
CCNc1nc(NCc2nc3ccccc3[nH]2)c2ncn(-c3ccccc3)c2n1	7.6	-0.9	2.5	-0.1	.	.
O=C(CNCc1cccnc1)Nc1ccc2c(c1)OCO2	58.6*	0.0	-0.1	0.0	1.9	7.5
CC(=O)NS(=O)(=O)c1ccc(NC(=O)c2ccc([N+](=O)[O-])o2)cc1	64.1*	11.5	3.0	-0.1	40.4*	-5.1	AS interf DR=>6.61
COc1ccc(CN2CCN(c3ccccn3)CC2)c(OC)c1OC	41.3	1.3	1.5	0.1	.	.
COc1cc(Br)c(Nc2nc(-c3c(C)nc4cc(C)ccn34)cs2)c(Br)c1	-14.7	-41.2	0.5	-0.5	.	.
FC(F)(F)c1ccc(Cn2cnc3c(NC4CCN(Cc5ccccc5)CC4)nc(Cl)nc32)cc1	4.5	20.5	0.5	0.1	.	.
CCN1CCN(CCCOc2ccccc2-c2ccccc2)CC1	59.8*	11.0	1.2	0.0	7.0	10.1
Cn1ncc([N+](=O)[O-])c1C(=O)Nc1ccc2nc(-c3ccccc3)[nH]c2c1	0.4	-32.5	0.9	0.1	.	.
CC1CCCCC1NCc1ccc([N+](=O)[O-])cc1 (stereo not given)	75.3*	7.4	0.4	0.3	-9.0	-3.7
COc1ccc(CN2CCN(CC3CC=CCC3)CC2)cc1 (stereo not given)	60.6*	2.0	-0.2	-0.2	-9.2	-5.0
CNC(=O)c1ccccc1Nc1cc(Nc2cccnc2)ncc1C(F)(F)F	5.4	13.6	-1.0	-0.1	.	.
COc1ccc(C2NC(=O)NC(C)=C2C(=O)Nc2cc(C)cc(C)c2)cc1OC (stereo not given)	-19.3	-2.6	-0.2	0.3	.	.
CC(C)Nc1nc(-c2ccc(Cl)cc2)c(S(C)(=O)=O)cc1C#N	57.5*	-13.1	1.8	0.3	14.3	16.1
COc1ccccc1C(=O)Nc1ccnn1C1CCN(Cc2cccc(OC)c2O)CC1	8.5	-9.5	-0.7	0.0	.	.
CN1CCN(CCCOc2ccc(OCc3ccccc3)cc2)CC1	58.9*	-40.0	-0.6	0.0	3.0	4.9
Cc1ccc(NC(=O)c2ccc3c(=O)n(CCc4ccccc4)c(=S)[nH]c3c2)cc1Cl	0.0	-2.1	-0.7	0.0	.	.
CCOc1ccc(CN2CCN(S(=O)(=O)c3ccc(OC)cc3)CC2)cc1	57.3*	7.9	-1.1	0.2	-4.0	-1.4
SMILES	MITF primary	TEAD-YAP block	GPR151 ag	FBW7 act	MITF inh conf	AS interf ctr	others
O=C(Nc1ccccc1NC(=O)c1cc2ccccc2o1)c1ccccn1	-3.2	-3.8	0.4	-0.1	.	.
CC(C)C12CN3CC(C(C)C)(CN(C1)C3c1ccccc1Cl)C2=O (stereo not given)	4.1	-6.2	-0.1	-0.1	.	.
CC1CCC(N2CCN(Cc3ccccc3[N+](=O)[O-])CC2)CC1 (stereo not given)	69.3*	-3.1	0.7	-0.2	1.2	3.9
CC(C)(c1ccc(O)cc1)c1ccc(O)cc1	9.1	-3.8	-1.2	0.2	.	.
O=S(=O)(Nc1ccccc1)c1ccc2c(c1)C(=NO)c1cc(S(=O)(=O)Nc3ccccc3)ccc1-2	3.0	-5.6	2.4	0.1	.	.
Clc1ccc(N2CCN(Cc3ccc(Br)o3)CC2)cc1	57.9*	2.0	1.4	0.0	3.8	-1.1
O=[N+]([O-])c1ccc(N2CCCc3ccccc32)c([N+](=O)[O-])c1	61.5*	16.5	4.5	-0.4	46.6*	40.5*

Screening data as filed in PubChem BioAssay.
